Data on 40 compounds can be found in PubChem BioAssay (NCI).

Compounds without any hit were thinned out: in the full panel of roughly 83,000, 20% have a hit.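 Cell lines were cultured in 96-well plates, exposed to a single compound concentration, and assessed for percent growth 48 hours later.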 Values without a mark were called inactive. Active and inactive are the calls of the source. The calls were made as follows: active = growth percent below 10; inactive = the rest.

The experiment has as its system HL-60(TB) leukemia. The experiment in a line: NCI-60 one-dose screen, 48 h (100 = growth as untreated, 0 = no growth, -100 = all killed). The following applies: 10 µM unless noted.
For `CCCCCCCCN(CCCCCCCC)CC(O)c1cc(Cl)ccc1OC` (stereo not given), the growth was 73.4%. Next, `CCOC(=O)c1c(O)c2cc(-c3ccccc3)nc(OCC)c2c(=O)n1C`: 156%; `OCC1OC(n2cnc3c(Cl)ncnc32)CC1O` (stereo not given): 121%; `c1cc[c]([Bi]([c]2ccccc2)[c]2ccccc2)cc1`: 96.6%. Next, `Clc1ccccc1/C=N\Nc1ccccn1`: 98.1%; `COc1ccc(/C=C(/c2ccccc2)[N+](=O)[O-])c(OC)c1`: 0.521% (active). For `CC(C)OC(=O)Nc1cc(F)c(F)cc1F` the value was 98.6%; for `N#Cc1ccc2nc[nH]c2c1`, 101%. For `O=C(NCCO)C(F)(F)F`, the growth was 103%.

As for `COc1ccc(-c2nn(-c3cccc(Cl)c3)cc2-c2cc(-c3ccccc3)[nH]c(=O)c2C#N)cc1`, the growth was 111%. For `COc1ccc(OC)c([N+](=O)[O-])c1C=O` the value was 88.2%.

Consider `C/C(=N\O)[C@@H]1CC[C@]2(CO)CC[C@]3(C)[C@H](CC[C@@H]4[C@@]5(C)CCCNC(C)(C)[C@@H]5CC[C@]43C)[C@@H]12`, for which the growth was 95.1%.

As to `COc1ccc(C(=O)COc2cccc(/C=C3\Cc4ccccc4C3=O)c2)cc1`, the growth was 73.4%. Consider `CC1=CC2C(C(O)CC3(C)C2CC(C)C32OCOC23COCO3)C2(C)C/C(=C/O)C(=O)C=C12` (stereo not given), for which the growth was -12.3% (active). For `CCOC(=O)c1cnn2c3ccccc3n(S(=O)(=O)c3ccc(OC)cc3)c12` the value was 4.77% (active). On to `COc1cc(/C=N/O)nc(-c2ccccn2)c1`, for which the growth was -13.5% (active). Next, `O=C(O)c1cc2c(s1)C(=O)c1sccc1C2=O`: 10.9%. Consider `CCCCCCCCCCSC(=N)N` (tested in a mixture with another compound), for which the growth was 62.8%. As for `c1ccc(-c2cn3ccnc3c(-c3ccc4c(c3)ncn4C3CCCCC3)n2)cc1`, the growth was 80.7%. Next, `COc1ccc(C(=O)/C=C/c2cccnc2Nc2cc(OC)c(OC)c(OC)c2)cc1`: -23.2% (active); `C=C(C)C1CCC(=C)C2CCC3(C)OC12/C=C(/COC(C)=O)CCC3O` (stereo not given): 90.8%. Next, `COc1cc(C(=O)Nc2cc(OC)c3ccn(C)c3c2)cc2c1C[C@]1(C)CC[C@@H](O)C(C)(C)[C@H]1O2`: 1.14% (active); `CCCCn1sc(=O)n(Cc2ccc(CNC(=O)OCc3ccc4c(Br)cc(Br)c(O)c4n3)cc2)c1=O`: -60.6% (active).

Regarding `CCOC(=O)c1c(C)nc2c(c1N)C(=O)C(=O)N2Cc1ccc(C(F)(F)F)cc1`, the growth is 43.5%. Next, `Cc1cccc(Oc2ccc(Nc3ncnc4ccc(NC(=O)CN5CCN(C)CC5)cc34)cc2Cl)c1`: -40.2% (active).

As to `COc1ccc(Cl)cc1NC(N)=S`, the growth was 101%. For `CC(C)Oc1nc2c(c(=O)n(C)c(=O)n2C)n1C` the value was 95.3%. For `Cc1c(C(N)=O)sc2ncn(CC(=O)Nc3ccc(Cl)cc3)c(=O)c12` the value was 110%.

For `COc1ccc(-n2nc(C)c3c(Oc4ccc(NC(=O)Nc5c(Cl)cccc5Cl)cc4)ncnc32)cc1`, the growth was 100%.

In the case of `Fc1ccccc1Nc1ccc2nnc(-c3ccncc3)n2n1`, the growth is 92.6%. For `C=C1C(=O)O[C@H]2[C@H]1CC/C(COC(=O)/C=C\C(=O)O)=C\CC[C@@]1(C)O[C@@H]21` the value was 105%; for `COc1cc(OC)c(/C=C/S(=O)(=O)Cc2ccc(OC)c(NCC(=O)O)c2)c(OC)c1`, -32% (active).

Turning to `CCCOc1nc(SCCC)nc2c1cnn2-c1ccccc1`, the growth was 136%. For `Cc1cnc2nc(-c3ccc(N(C)C)cc3)cn2c1` the value was 90.7%; for `NC1=C(c2nn[nH]n2)C(c2ccccc2Cl)c2ccc3ccccc3c2O1` (stereo not given), 54.3%; for `Cc1ccc(C(=O)c2ccc(CC(=O)N/N=C/c3ccccc3O)n2C)cc1`, 87%. For `CN1CCN(Cc2ccc(NC(=O)c3cncc(C#Cc4ccc(N)nc4)c3)cc2C(F)(F)F)CC1` the value was -38.5% (active); for `CCC(C)(C)c1ccc(OCCCCCCN2CCNCC2)cc1`, -17.4% (active); for `CCN1C(=O)N(CC)C2C1NN=c1s/c(=C\c3cnc(C)n3C)c(=O)n12` (stereo not given), -33.3% (active). For `CCN(CC)CCNc1ccc(N=Nc2cnc3ccccc3c2)c2ccccc12` the value was -72.2% (active).
